Records with an inconclusive call do not appear. Activity calls are given as the source filed them. Unless noted, calls come from the whole dose curve; as a rule, active = well fitted curve in the direction sought with a large enough effect; inconclusive = small, poorly fitted or top-dose-only effect, or another doubt; inactive = no such curve, though single readings can be large; an effect the other way counts as inactive or inconclusive.
Assays:
[1] = Cell Viability - BJ (AID 421; calls by dose curve;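 note: potency is the fitted concentration of half-maximal effect; cells exposed to compound for 40 hours at 37 °C before readout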); settings: BJ fibroblast viability, qHTS
Summary of the method: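 Normal human BJ foreskin fibroblasts, 1500/well in complete medium, treated 40 hr at 37 °C. Cellular ATP by CellTiter-Glo luminescence; normalized to DMSO and 100 uM tamoxifen, AC50 from Hill fit.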

[2] = Cell Viability - Hek293 (AID 427;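 active = compounds whose dose-response curve shows a full or clear partial loss of cell viability, called from curve shape rather than a numeric limit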;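 note: potency is the fitted concentration of half-maximal effect; cells exposed to compound for 40 hours at 37 °C before reading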); settings: qHTS
Summary of the method: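 HEK293 cells in complete medium were exposed to compound for 40 hr at 37 °C, then cellular ATP was read by CellTiter-Glo luminescence. Data were normalized to DMSO (basal) and 100 uM tamoxifen (100% inhibition), and AC50 came from Hill fits.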

[3] = Cell Viability - HepG2 (AID 433; calls by dose curve;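 note: potency is the fitted concentration of half-maximal effect; potency for ATP loss meaning cytotoxicity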); settings: qHTS
Summary of the method: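 ATP luminescence (CellTiter-Glo) after 40 h compound exposure, 37 °C, HepG2, 1500 cells/well, complete medium. Normalized: DMSO = basal, 100 uM tamoxifen = 100% inhibition. AC50 via standard Hill equation.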

[4] = Cell Viability - MRC5 (AID 434; calls by dose curve;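 note: potency is the fitted concentration of half-maximal effect; potency reflects cytotoxicity seen as loss of intracellular ATP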); settings: MRC5 lung fibroblast viability, qHTS
Summary of the method: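 Decrease in intracellular ATP, quantified by luciferase light output, reflects compound toxicity toward MRC5 cells exposed for 40 hr in complete culture medium. Concentration-response curves, scaled between DMSO and 100 uM tamoxifen, gave AC50 values.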

[5] = biological target: Mitogen-activated protein kinase 10 (Mus musculus) (UniProt Q61831); experiment: JNK3 AlphaScreen Assay (AID 530; active = well fitted curve in either direction with a large enough effect, not every such curve was filed as active;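 note: kinase came from lysate of stimulated human HepG2 cells; signal reports phosphorylation of biotinylated GST-cJun 1-79 at Ser73 with 10 µM ATP; % is set by controls: 0 for no effect and ±100 for the full control effect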); settings: JNK3 lysate, c-Jun phosphorylation; series mostly up to 57.1 µM
Summary of the method: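 Phosphorylation of biotinylated GST-cJun(1-79) at Ser73 is measured by AlphaScreen proximity luminescence. Enzyme is JNK3 in HepG2 lysates activated with interleukin-1beta and tumor necrosis factor alpha; ATP is 10 uM final.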

[6] = Cell Viability - N2a (AID 540); settings: N2a mouse neuroblastoma cell viability; activity change, negative = cytotoxicity: at 92.2 µM (top of the series);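 note: plate controls were DMSO alone for no effect and tamoxifen control for full effect; nearly all actives have a fitted effect of over 45% in size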
Summary of the method: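 CellTiter-Glo ATP luminescence, read 20 min after reagent at room temperature, reported viability following 40 h compound treatment at 37 °C. N2a mouse neuroblastoma cells seeded 1500/well; Hill equation gave AC50.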

[7] = Cell Viability - HUV-EC-C (AID 542); settings: HUV-EC-C endothelial cell viability, qHTS; series mostly up to 92.2 µM; note: % is set by controls: 0 for no effect and ±100 for the full control effect; nearly all actives have a fitted effect of over 35% in size
Summary of the method: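 CellTiter-Glo luminescence measured ATP loss in HUV-EC-C cells (1000/well) after 40 hr compound exposure at 37 °C, in complete culture medium. Concentration-response data were Hill-fitted to give AC50.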

[8] = Cell Viability - H-4-II-E (AID 543); settings: H-4-II-E rat hepatoma viability; series mostly up to 92.2 µM; note: % is set by controls: 0 for no effect and ±100 for the full control effect; nearly all actives have a fitted effect of over 35% in size
Summary of the method: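 CellTiter-Glo luminescence (intracellular ATP) measured after 40 h compound exposure at 37 °C in H-4-II-E rat hepatoma cells seeded at 1500/well. Values are AC50s fitted with the standard Hill equation.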

[9] = Cell Viability - SH-SY5Y (AID 544); settings: SH-SY5Y neuroblastoma cell viability; viability change, negative = cytotoxic: at 92.2 µM (top of the series); note: nearly all actives have a fitted effect of over 55% in size
Summary of the method: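 Cytotoxicity measured via ATP-dependent luciferase luminescence (CellTiter-Glo) following 40 h, 37 °C exposure of 1500 SH-SY5Y cells per well. Concentration-response data were fitted with the standard Hill equation to give AC50.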

[10] = Cell Viability - Renal Proximal Tubule (AID 545); settings: renal proximal tubule cells viability, primary cells of rat origin; series mostly up to 91.7 µM; note: nearly all actives have a fitted effect of over 40% in size
Summary of the method: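 Rat kidney proximal tubule cells, freshly isolated; 1000 cells/well, 5 hr settle, compound 40 hr 37 °C. CellTiter-Glo 20 min RT, luminescence read. AC50 by standard Hill fit.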

[11] = Cell Viability - Mesenchymal (AID 546); settings: mesenchymal cells viability, qHTS; series mostly up to 91.7 µM;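 note: cells exposed to compound for 40 hours before reading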
Summary of the method: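 In this qHTS cytotoxicity format, glomerulus-derived human mesenchymal kidney cells received compound for 40 hr, then luciferase-based ATP quantitation. Concentration-response data were fitted with the Hill equation.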

[12] = Cellular Toxicity (caspase-3) HepG2 (AID 654); settings: HepG2 caspase-3 activation, luminescence; series mostly up to 92.2 µM;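 note: cells exposed to compound for 16 hours before reading; 0% = DMSO alone and 100% = caspase signal from 100 µM tamoxifen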
Summary of the method: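 Caspase 3/7 activation is measured as a luminescence increase (aminoluciferin substrate) after 16 h compound exposure of human hepatocarcinoma HepG2 cells. AC50 values are Hill fits, scaled between DMSO baseline and 100 uM tamoxifen stimulation.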

[13] = Cellular Toxicity (caspase-3) Jurkat (AID 655); settings: Jurkat caspase-3 activation, luminescence; caspase-3 activation: at 92.2 µM (top of the series), DMSO = 0%, tamoxifen = 100%;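 note: cells exposed to compound for 16 h at 37 °C before reading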
Summary of the method: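 Luminescent caspase-3/7 readout (aminoluciferin substrate cleavage) in human T-cell leukemia Jurkat cells after 16 hr compound exposure. Concentration-response normalized to DMSO and 100 uM tamoxifen; AC50 by standard Hill equation.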

[14] = Cellular Toxicity (caspase-3) HUV-EC-C (AID 656); settings: HUV-EC-C cells, caspase-3 activation (apoptosis), vehicle = 0, 100 µM tamoxifen = 100%; series mostly up to 92.2 µM
Summary of the method: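 Luminescent caspase-3/7 activation (aminoluciferin substrate cleavage) in HUV-EC-C cells after 16 hr compound exposure, 37°C. Signal normalized to DMSO basal and 100 uM tamoxifen as 100%; AC50 from concentration-response fitted with the Hill equation.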

[15] = Cellular Toxicity (caspase-3) SHSY5Y (AID 657); settings: SH-SY5Y caspase-3 activation, DMSO zero, 10 µM staurosporine = 100%; series mostly up to 91.7 µM;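 note: cells exposed to compound for 16 hours at 37 °C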
Summary of the method: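 Luminescent caspase-3/7 readout (aminoluciferin release) in SH-SY5Y cells after 16 h compound exposure in complete medium. Activity scaled between DMSO basal and 10 uM staurosporine as 100%; concentration-response fitted to Hill equation for AC50.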

[16] = Cellular Toxicity (caspase-3) BJ (AID 658); settings: BJ fibroblasts, luminescence, normalized: DMSO 0%, staurosporine 100%; series mostly up to 91.7 µM;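 note: cells exposed to compound for 16 hours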
Summary of the method: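 Plated BJ cells (1000/well) rested 5 hr, received compound for 16 hr at 37 °C, then Caspase-Glo 3/7 reagent for 1 hr at room temperature before luminescence reading.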

[17] = Cellular Toxicity (caspase-3) MRC-5 (AID 659); settings: MRC-5 cells, luminescence, normalized: DMSO 0%, 10 µM staurosporine 100%; series mostly up to 91.7 µM;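 note: cells exposed to compound for 16 h at 37 °C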
Summary of the method: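 Apoptosis readout in MRC-5 cells: luciferase light generated after caspase 3/7 cleaves a peptide-aminoluciferin substrate, measured post 16 hr compound incubation at 37 °C.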

[18] = Cell Viability - SK-N-SH (AID 435; calls by dose curve; note: potency is the fitted concentration of half-maximal effect); settings: SK-N-SH neuroblastoma cell viability qHTS
Summary of the method: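 CellTiter-Glo ATP luminescence, 20 min RT read; cells pre-plated 5 hr, compound 40 hr at 37 °C, 1500 cells/well, complete medium. Normalized DMSO = 0, 100 uM tamoxifen = 100% inhibition; Hill-fit AC50.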

[19] = Cell Viability - NIH 3T3 (AID 541); settings: NIH 3T3 cell viability, qHTS; activity change, negative = cytotoxicity: at 92.2 µM (top of the series);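 note: plate controls were DMSO alone for no effect and tamoxifen positive control for full effect; nearly all actives have a fitted effect of over 25% in size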
Summary of the method: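 Intracellular ATP (CellTiter-Glo luminescence, 20 min at room temperature) measured after 40 hr compound exposure at 37 °C of 1000 NIH 3T3 mouse fibroblasts/well in complete medium; AC50 derived by Hill-equation modelling of qHTS concentration-response curves.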

[20] = Cell Viability - Jurkat (AID 426;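 active = dose-dependent loss of cell ATP signal giving a full or clear fitted curve, ranked by lower potency value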; note: potency is the fitted concentration of half-maximal effect); settings: qHTS
Summary of the method: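 Cytotoxicity taken as drop in cellular ATP (CellTiter-Glo luminescence, 20 min room temperature) after 40 hr, 37C treatment of 5000 Jurkat Clone E6-1 cells per well; concentration-response fitted with Hill equation for AC50.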

COC(=O)c1ccccc1
inactive: Potency [1] > 92 µM | Potency [2] > 92 µM | Potency [3] > 92 µM | Potency [4] > 92 µM | outcome [5] | activity change, negative = cytotoxicity [6] -10.2% | Potency [7] | Potency [8] | Potency [9] | Potency [10] | Potency [11] | Potency [12] | caspase-3 activation [13] 2.94% | outcome [14] | outcome [15] | outcome [16] | outcome [17]

CC(C)=CCC/C(C)=C/C=O
inactive: Potency [1] > 92 µM | Potency [2] > 92 µM | Potency [3] > 92 µM | Potency [18] > 92 µM | outcome [5] | activity change, negative = cytotoxicity [6] -7.95% | Potency [7] | Potency [8] | Potency [9] | Potency [10] | Potency [11] | Potency [12] | caspase-3 activation [13] 0.822% | outcome [14] | outcome [15] | outcome [16] | outcome [17]

Nc1cccc([N+](=O)[O-])c1
inactive: Potency [1] > 92 µM | Potency [2] > 92 µM | Potency [3] > 92 µM | Potency [4] > 92 µM | Potency [18] > 92 µM | outcome [5] | activity change, negative = cytotoxicity [6] -10.1% | Potency [19] | Potency [7] | Potency [8] | Potency [9] | Potency [10] | Potency [11] | Potency [12] | caspase-3 activation [13] 0.664% | outcome [14] | outcome [15] | outcome [16] | outcome [17]

Cc1cccc(Br)c1
inactive: Potency [1] > 92 µM | Potency [2] > 92 µM | Potency [3] > 92 µM | Potency [4] > 92 µM | Potency [18] > 92 µM | outcome [5] | activity change, negative = cytotoxicity [6] -13.7% | Potency [19] | Potency [7] | Potency [8] | Potency [9] | Potency [11] | Potency [12] | caspase-3 activation [13] -1.22% | outcome [14] | outcome [15] | outcome [16] | outcome [17]

CC(C)C(C)C
inactive: Potency [1] > 92 µM | Potency [2] > 92 µM | Potency [3] > 92 µM | Potency [4] > 92 µM | Potency [18] > 92 µM | outcome [5] | activity change, negative = cytotoxicity [6] 5.14% | Potency [19] | Potency [7] | Potency [8] | Potency [9] | Potency [10] | Potency [11] | Potency [12] | caspase-3 activation [13] -0.000823% | outcome [14] | outcome [15] | outcome [16] | outcome [17]

Cc1cc(C)cc(N)c1
inactive: Potency [1] > 92 µM | Potency [2] > 92 µM | Potency [3] > 92 µM | Potency [4] > 92 µM | Potency [18] > 92 µM | outcome [5] | activity change, negative = cytotoxicity [6] 0.732% | Potency [19] | Potency [7] | Potency [8] | Potency [9] | Potency [10] | Potency [11] | caspase-3 activation [13] 0.537% | outcome [14] | outcome [15] | outcome [16] | outcome [17]

O=C(O)CN(CC(=O)O)CC(=O)O
inactive: Potency [1] > 92 µM | Potency [2] > 92 µM | Potency [3] > 92 µM | Potency [4] > 92 µM | Potency [18] > 92 µM | outcome [5] | activity change, negative = cytotoxicity [6] -5.01% | Potency [19] | Potency [7] | Potency [8] | Potency [9] | Potency [10] | Potency [11] | caspase-3 activation [13] 1.43% | outcome [14] | outcome [15] | outcome [16] | outcome [17]

Cc1ccccc1Br
inactive: Potency [1] > 92 µM | Potency [20] > 92 µM | Potency [2] > 92 µM | Potency [3] > 92 µM | Potency [18] > 92 µM | activity change, negative = cytotoxicity [6] -5.14% | Potency [7] | Potency [8] | Potency [9] | Potency [11] | Potency [12] | caspase-3 activation [13] -0.129% | outcome [14] | outcome [15] | outcome [16] | outcome [17]

CC(=O)OC(C)C
inactive: Potency [1] > 92 µM | Potency [2] > 92 µM | Potency [3] > 92 µM | Potency [4] > 92 µM | Potency [18] > 92 µM | outcome [5] | activity change, negative = cytotoxicity [6] 3.96% | Potency [7] | Potency [8] | Potency [9] | Potency [10] | Potency [11] | Potency [12] | outcome [14] | outcome [15] | outcome [16] | outcome [17]

Nc1cc(Cl)c(N)c(Cl)c1
inactive: Potency [1] > 92 µM | Potency [2] > 92 µM | Potency [3] > 92 µM | Potency [4] > 92 µM | Potency [18] > 92 µM | outcome [5] | activity change, negative = cytotoxicity [6] -5.31% | Potency [19] | Potency [7] | Potency [8] | Potency [10] | Potency [11] | Potency [12] | caspase-3 activation [13] 3.71% | outcome [14] | outcome [15] | outcome [16] | outcome [17]

Nc1ccccc1[N+](=O)[O-]
inactive: Potency [1] > 92 µM | Potency [2] > 92 µM | Potency [3] > 92 µM | Potency [4] > 92 µM | Potency [18] > 92 µM | outcome [5] | activity change, negative = cytotoxicity [6] -9.35% | Potency [19] | Potency [7] | Potency [8] | Potency [9] | Potency [10] | Potency [11] | Potency [12] | caspase-3 activation [13] -0.598% | outcome [14] | outcome [15] | outcome [16] | outcome [17]

O=C(O)c1ccccc1C(=O)O
inactive: Potency [20] > 92 µM | Potency [2] > 92 µM | Potency [3] > 92 µM | Potency [4] > 92 µM | Potency [18] > 92 µM | outcome [5] | activity change, negative = cytotoxicity [6] 1.25% | Potency [19] | Potency [7] | Potency [8] | Potency [9] | Potency [10] | Potency [11] | Potency [12] | caspase-3 activation [13] 2.22% | outcome [14] | outcome [15] | outcome [16] | outcome [17]

CCC(C)=O
inactive: Potency [20] > 92 µM | Potency [2] > 92 µM | Potency [3] > 92 µM | Potency [4] > 92 µM | Potency [18] > 92 µM | outcome [5] | activity change, negative = cytotoxicity [6] -16.1% | Potency [19] | Potency [7] | Potency [8] | Potency [9] | Potency [10] | Potency [11] | Potency [12] | caspase-3 activation [13] -0.0185% | outcome [14] | outcome [15] | outcome [16] | outcome [17]
